aSyn 5UTR act: Activators working through SNCA 5'UTR binding (MLPCN) | alpha-synuclein 5'UTR reporter, activators screen | activity score, % (tested at 7.5 µM), hits read low | 7.1% of 300,000 active; in the data active = activity score below about -60%
Active calls of the source: *. A selection follows.

Screening Cc1ccccc1OCC(=O)Nc1nc2ccccc2[nH]1 returned aSyn 5UTR act -111*.
Screening O=C(C1=C(O)C(=O)N(c2ncccn2)C1c1ccc(Cl)c(Cl)c1)c1ccco1 (stereo not drawn) returned aSyn 5UTR act -81*.
`COc1ccc(Oc2nccc(-c3ccccc3)c2C#N)cc1` gave aSyn 5UTR act -185*.
CCc1cc(C(=O)Nc2ccccc2)cs1 was read as aSyn 5UTR act -134*.
Screening COc1cccc(C(=O)Nc2ccc(-c3nc4ccccc4o3)c(O)c2)c1 returned aSyn 5UTR act -115*.
`CCOC(=O)c1sc(-c2ccc(Br)cc2)cc1N` gave aSyn 5UTR act -185*.
`Fc1ccc(-n2nnc(-c3ncc[nH]3)n2)cc1` gave aSyn 5UTR act -126*.
For Cn1cc(-c2nc3ccccc3[nH]2)c2ccccc21 the results were aSyn 5UTR act -124*.
`CCn1nnnc1SCC(=O)c1ccc2c(c1)OCCO2` gave aSyn 5UTR act -137*.
For CC(=O)c1cnc2cc(-c3ccccc3)nn2c1C the results were aSyn 5UTR act -167*.
`COc1ccc(OC)c(-c2cc(C(=O)Nc3c(C)nn(Cc4ccccc4Cl)c3C)no2)c1` gave aSyn 5UTR act 58.
For CCN(CC)C(=O)CCCOc1ccc(Cl)cc1Cl the results were aSyn 5UTR act -96*.
For CCOC(=O)CNC(=O)c1ccc2c(c1)OCCO2 the results were aSyn 5UTR act -64*.
Cc1ccc(C)c(OCC(=O)Nc2cc(C)on2)c1 was read as aSyn 5UTR act -80*.
For CCOC(=O)c1cnc(-c2ccccc2)nc1N(C)C the results were aSyn 5UTR act -241*.
Screening Cn1c(=O)c(/C=C/c2ccccc2)nc2ccccc21 returned aSyn 5UTR act -291*.
For CC[n+]1c(/C=C/c2ccc(OC)c(OC)c2)ccc2ccccc21 the results were aSyn 5UTR act -117*.
`COc1cc(/C=N/NC(=O)CC2(C)OCCCO2)ccc1OCc1ccc(Cl)cc1Cl` gave aSyn 5UTR act -70*.
`O=C(Nc1cccc(C(=O)O)c1)/C(=C\c1ccc2c(c1)OCO2)NC(=O)c1ccc(Br)o1` gave aSyn 5UTR act -68*.
For O=C(Nc1ccccn1)c1ccc(Cl)s1 the results were aSyn 5UTR act -129*.
`Cc1ccc(-c2nnc(N(C)C(=O)c3cccnc3)s2)cc1` gave aSyn 5UTR act -76*.
`CCOC(=O)c1sc(=NC(=O)c2ccccc2Br)n(C)c1C` gave aSyn 5UTR act -101*.
For CCOC(=O)c1cnc(NCc2ccccc2)nc1C the results were aSyn 5UTR act -73*.
O=C(Nc1nc2c(Cl)cccc2s1)c1ccc([N+](=O)[O-])o1 was read as aSyn 5UTR act -80*.
Screening CCOC(=O)C1CCN(S(=O)(=O)c2c(Cl)ccc3nonc23)CC1 returned aSyn 5UTR act -309*.
For Brc1c(-c2ccc3c(c2)OCO3)nc2ncccn12 the results were aSyn 5UTR act -84*.
`O=C(/C=C/c1ccc2c(c1)OCO2)N1CCCCC1` gave aSyn 5UTR act -132*.
Screening COc1ccccc1C(=O)Nc1nc2ccccc2s1 returned aSyn 5UTR act 109.
CC(=O)Nc1sc(N/N=C\c2ccccc2F)nc1-c1cccs1 was read as aSyn 5UTR act -184*.
`COCCN=c1scc(-c2cccs2)n1/N=C(\C)c1ccco1` gave aSyn 5UTR act -153*.
For N#C/C(=C\c1ccc(N2CCOCC2)o1)c1ccccc1 the results were aSyn 5UTR act -223*.
`COc1ccc(OC)c2sc(N3CCCCC3)nc12` gave aSyn 5UTR act -62*.
For COc1ccc2c(C(=O)CN3CCC(C)CC3)c[nH]c2c1 the results were aSyn 5UTR act -76*.
Clc1ccc2nc(-c3ccc(Cl)nc3)[nH]c2c1 was read as aSyn 5UTR act -293*.
For Cc1cc2ccccc2n1CCNC(=O)c1cccs1 the results were aSyn 5UTR act -121*.
Screening CCOC(=O)C1(CCc2ccccc2)CCN(C(=O)CCn2cncn2)CC1 returned aSyn 5UTR act -99*.
Screening COCc1cc(C)nc2sc(C(=O)Nc3ccccc3F)c(N)c12 returned aSyn 5UTR act -82*.
CCN(CC)C(=O)c1cc2sc3ccccc3c2s1 was read as aSyn 5UTR act -134*.
`Cc1ccc2c(c1)COc1c3ccc(C(=O)N[C@@H](CO)C(C)C)cc3nn1-2` gave aSyn 5UTR act -144*.
Screening O=C(NCc1ccco1)c1sc2cc(Cl)ccc2c1Cl returned aSyn 5UTR act -66*.
NC(=O)C1CCN(Cc2ccc(OCc3ccccc3)cc2)CC1 was read as aSyn 5UTR act -95*.
